Test results as given in PubChem BioAssay (EPA / NIEHS).
Records with an inconclusive call do not appear. Activity calls are given as the source filed them. Rule for the calls, unless noted: active = hit-call score of the fitted dose curve at least 0.9, where 1 is the maximum; inactive = score below 0.9.

Legend:
[1] = test system: Thyroperoxidase (TPO), gene 54314; test: CCTE_Simmons_AUR_rTPO: CCTE's Amplex UltraRed Assay for Thyroperoxidase (TPO) Inhibition, Simmons Lab (AID 2283662; active = hit-call score of the fitted dose curve at least 0.9, where 1 is the maximum;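 note: potency for loss of signal meaning inhibition of peroxidase activity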)
Summary of the method: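 Cell-free peroxidase activity assay using rat thyroid gland microsomes with excess H2O2 (300 uM) and 25 uM Amplex UltraRed. Compounds tested from 5 nM to 87.5 uM; fluorescence measured after 30 min at 37C, analysed relative to DMSO baseline.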

[2] = CCTE_Deisenroth_AIME_384WELL_CTox_Active: Cytotoxicity Assessment (CTOX) in CCTE's 384-well Estrogen Receptor Transactivation Assay with AIME metabolic competence (metabolism positive), Deisenroth Lab (AID 2284037; active = hit-call score of the fitted dose curve at least 0.9, where 1 is the maximum;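 note: chemicals first conditioned 2 h by alginate-bound induced rat liver S9 before cells; activity means signal loss indicating cell death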)
Summary of the method: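 VM7Luc4E2 breast cells received medium pre-incubated 2 h with chemical over alginate microspheres holding induced male Sprague Dawley rat liver S9; viability read 24 h later by protease-substrate fluorescence. Loss of signal, bidirectional fit, 0.002–200 uM.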

[3] = CCTE_Deisenroth_AIME_384WELL_CTox_Inactive: Cytotoxicity Assessment (CTOX) in CCTE's 384-well Estrogen Receptor Transactivation Assay without AIME metabolic competence (metabolism negative), Deisenroth Lab (AID 2284039; active = hit-call score of the fitted dose curve at least 0.9, where 1 is the maximum;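 note: cell viability via live-cell protease substrate cleaved to fluorescent probe; cells exposed 24 h to medium preincubated 2 h with alginate-water beads without S9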)
Summary of the method: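 Metabolism-negative arm: chemicals (10-point, 0.002 - 200 uM) preincubated 2 h with alginate-water lids, medium moved onto VM7Luc4E2 cells for 24 h. Fluorescent live-cell protease readout; bidirectional curve fit.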

[4] = read-out: Collagen IV, COL4A1 (gene 1282); test: BSK_MyoF_CollagenIV: BioMAP Diversity Plus: MyoF Assay for Collagen IV Biomarker Activity (AID 2284247); conditions: primary human lung fibroblasts
Summary of the method: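 Primary human lung fibroblasts (MyoF system) dosed 24 h; Collagen IV measured by ELISA. Activity fitted in positive direction against DMSO; cytotoxicity tracked by SRB total-protein staining in parallel cultures.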

[5] = read-out: Interleukin-8 (IL8), CXCL8 (gene 3576); test: BSK_MyoF_IL8: BioMAP Diversity Plus: MyoF Assay for Interleukin-8 (IL8) Biomarker Activity (AID 2284261); conditions: primary human lung fibroblasts
Summary of the method: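 DMSO-normalised, upward-fitted IL-8 ELISA signal; human lung fibroblasts, 24 h chemical treatment.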

Decorin, DCN (gene 1634) = test: BSK_MyoF_Decorin: BioMAP Diversity Plus: MyoF Assay for Decorin Biomarker Activity (AID 2284265); conditions: primary human lung fibroblasts
Summary of the method: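 In this multiplexed fibroblast system, secreted or surface decorin is detected by ELISA one day after dosing, with increases scored against the DMSO vehicle.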

[6] = BSK_MyoF_SRB: Viability Assessment in the BioMAP Diversity Plus: MyoF Assay (AID 2284267); conditions: primary human lung fibroblasts;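 note: total protein by SRB absorbance in parallel cultures as cytotoxicity measure; cells assessed 24 h after compound addition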
Summary of the method: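 Human lung fibroblasts, 24 h after chemical dosing; total protein measured by 0.1% sulforhodamine B staining after 10% TCA fixation, read at 560 nm, fitted relative to DMSO baseline.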

[7] = read-out: Matrix Metallopeptidase 1 (MMP1), MMP1 (gene 4312); test: BSK_MyoF_MMP1: BioMAP Diversity Plus: MyoF Assay for Matrix Metallopeptidase 1 (MMP1) Biomarker Activity (AID 2284268); conditions: primary human lung fibroblasts
Summary of the method: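 Fibroblasts from human lung receive compound for 24 h before ELISA quantitation of MMP1. DMSO serves as baseline, and the endpoint is fitted for signal gain.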

SERPINA7 (gene 6906) = test: CCTE_GLTED_hTBG: CCTE's human Thyroxine-binding Globulin (TBG) Inhibition Assay, Great Lakes Toxicology and Ecology Division (GLTED) Lab (AID 2284343; active = hit-call score of the fitted dose curve at least 0.9, where 1 is the maximum;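 note: active chemicals lower fluorescence versus DMSO baseline by displacing probe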)
Summary of the method: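 Human TBG incubated 2 h with test chemical; displacement of ANSA probe read by fluorescence, 380 nm excitation/475 nm emission. Loss of signal relative to DMSO.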

TTR (gene 7276) = test: CCTE_GLTED_hTTR_0.125uM: CCTE's human Transthyretin (hTTR) Inhibition Assay, with 0.125uM TTR, Great Lakes Toxicology and Ecology Division (GLTED) Lab (AID 2284431);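 note: hits lower the fluorescence signal relative to DMSO baseline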
Summary of the method: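 Activity is defined as decreased ANSA fluorescence (ex 380, em 475) from human transthyretin, 0.125uM, following 2-hour chemical exposure in a cell-free setup, with DMSO as baseline.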

[8] = molecular target: Peroxisome proliferator-activated receptor gamma (Homo sapiens) (UniProt P37231); test: NVS_NR_hPPARg: NovaScreen (NVS) Nuclear Receptor Binding Assay for human Peroxisome Proliferator-activated Receptor gamma (PPARg) (AID 2283370; active = hit-call score of the fitted dose curve at least 0.9, where 1 is the maximum)
Summary of the method: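 Extracted receptor protein, cell-free; compound incubated 2 h then fluorescence polarization read. Baseline: DMSO. Actives from 25 uM duplicate screen re-run across concentrations.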

[9] = test system: Sodium/Iodide Symporter (NIS), SLC5A5 (gene 6528); test: CPHEA_Stoker_NIS_Inhibition_RAIU: CPHEA's Radioactive Iodide Uptake (RAIU) Assay for Sodium/Iodide Symporter (NIS) Inhibition, Stoker and Laws Labs (AID 2283841; active = hit-call score of the fitted dose curve at least 0.9, where 1 is the maximum)
Summary of the method: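 Iodide uptake through human NIS is measured in an engineered HEK293T line. Cells take up 125I (329pM final) for 2 hours at room temperature alongside chemicals at 0.001–100uM. Retained radioactivity is counted, and the signal is expressed against DMSO controls.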

[10] = molecular target: human Phosphodiesterase 10 (PDE10), PDE10A (gene 10846) (UniProt Q9Y233); test: NVS_ENZ_hPDE10: NovaScreen (NVS) Enzymatic Assay for human Phosphodiesterase 10 (PDE10) (AID 2283195; active = hit-call score of the fitted dose curve at least 0.9, where 1 is the maximum)
Summary of the method: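 Fluorescence/mobility-shift readout of PDE10A enzyme activity, taken 1 h post-dosing. Primary screen in duplicate at 25 uM; actives (e.g. ≥30% inhibition) retested as singleton concentration-response, top concentration 50 uM.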

[11] = molecular target: Bile acid receptor (Homo sapiens) (UniProt Q96RI1); test: ATG_IR1_CIS: Attagene CIS-FACTORIAL HepG2 Assay for human Nuclear Receptor Subfamily 1 Group H Member 4 (NR1H4), IR1 submotif (AID 2282946); conditions: IR1 reporter transcription, actives raise or lower the signal
Summary of the method: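 Transient MRTU transfection, HepG2; 24 h dosing; RNA → RT-PCR → 6-FAM primer extension → HpaI digest → capillary electrophoresis fluorescence. Gain/loss of signal fitted relative to DMSO.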

[12] = molecular target: Bile acid receptor (Homo sapiens) (UniProt Q96RI1); test: OT_FXR_FXRSRC1_0480: Odyssey Thera (OT) 8-hour HEK293T Protein-Complementation Assay for Farnesoid X receptor/SRC-1 Co-activator (AID 2283383; active = hit-call score of the fitted dose curve at least 0.9, where 1 is the maximum)
Summary of the method: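 HEK293T protein-fragment complementation assay: FXR and SRC-1 coactivator are fused to reporter fragments, and their interaction restores a fluorescent reporter. Readout was taken 8 h after dosing, with gain of signal fit relative to DMSO.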

[13] = CEETOX_H295R_MTT_cell_viability: Viability Assessment in the CeeTox HT-H295R MTT Assay (AID 2283718)
Summary of the method: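 H295R cells prestimulated 48 h with 10 uM forskolin, then exposed 48 h to test chemical (0.1% DMSO final). Viability by MTT (0.5 mg/ml, 4 h, 37 C), absorbance 570/650 nm; percent change versus DMSO, bidirectional fit.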

[14] = molecular target: rat Thyrotropin Releasing Hormone Receptor (TRH), Trhr (gene 25570) (UniProt Q01717); test: NVS_GPCR_rTRH: NovaScreen (NVS) G Protein-Coupled Receptor Assay for rat Thyrotropin Releasing Hormone Receptor (TRH) (AID 2283329; active = hit-call score of the fitted dose curve at least 0.9, where 1 is the maximum;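 note: hit means lower bound tracer signal versus DMSO baseline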)
Summary of the method: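 Rat forebrain membrane prep, radioligand displacement, filter scintillation readout at 4 h. Single conc 25 uM, duplicate; actives retested as concentration series. DMSO = negative control/baseline.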

[15] = ATG_PPRE_CIS: Attagene CIS-FACTORIAL HepG2 Assay for human Peroxisome Proliferator-activated Response Element (PPRE) (AID 2282958); conditions: HepG2 PPRE cis-element reporter, Attagene transcription factor profiling; actives raise or lower the signal
Summary of the method: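 After human HepG2 hepatoma cells were transiently transfected with cis-promoter reporter constructs, they were exposed to test chemicals for 24 hours. Reporter RNA was then reverse-transcribed, PCR-amplified, FAM-labeled, HpaI-digested and quantified by capillary electrophoresis.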

[16] = molecular target: Nuclear receptor subfamily 1 group I member 2 (Homo sapiens) (UniProt O75469); test: NVS_NR_hPXR: NovaScreen (NVS) Nuclear Receptor Binding Assay for human Pregnane X Receptor (PXR) (AID 2283365; active = hit-call score of the fitted dose curve at least 0.9, where 1 is the maximum;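 note: a drop in FRET signal versus DMSO baseline means the compound binds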)
Summary of the method: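 Read-out: TR-FRET, human PXR, 2 h post-dosing, cell-free. Loss of signal vs DMSO taken as binding activity; 25 uM primary, concentration series secondary.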

[17] = CCTE_Padilla_ZF_Score.General: CCTE's 144 Hour Post-fertilization zebrafish Assay Score for General Malformation, Padilla Lab (AID 2284411)
Summary of the method: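 Wild-type zebrafish embryos were plated singly at 6-8 hpf in 10% Hanks' and exposed in sealed wells at 26C until rinsed on 5 dpf. At 6 dpf two blinded assessors scored mortality, hatching and malformations by stereomicroscopy; gain-of-signal versus DMSO.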

Chain of rat Thyrotropin Releasing Hormone Receptor (TRH), Trhr (gene 25570) (Q01717 whole entry, looked up): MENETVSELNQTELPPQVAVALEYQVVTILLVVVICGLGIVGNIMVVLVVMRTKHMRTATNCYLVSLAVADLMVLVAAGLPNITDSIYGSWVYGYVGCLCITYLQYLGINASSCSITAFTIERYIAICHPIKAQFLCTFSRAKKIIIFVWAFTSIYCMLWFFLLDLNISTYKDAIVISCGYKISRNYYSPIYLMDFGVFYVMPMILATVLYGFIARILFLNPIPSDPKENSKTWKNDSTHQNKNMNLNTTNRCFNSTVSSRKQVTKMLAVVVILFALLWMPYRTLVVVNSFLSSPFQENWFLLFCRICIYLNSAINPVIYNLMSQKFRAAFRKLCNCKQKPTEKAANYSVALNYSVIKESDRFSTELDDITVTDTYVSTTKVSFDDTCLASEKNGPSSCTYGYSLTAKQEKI
Chain of Bile acid receptor (Homo sapiens) (Q96RI1 whole entry, looked up, the tested form may be a part): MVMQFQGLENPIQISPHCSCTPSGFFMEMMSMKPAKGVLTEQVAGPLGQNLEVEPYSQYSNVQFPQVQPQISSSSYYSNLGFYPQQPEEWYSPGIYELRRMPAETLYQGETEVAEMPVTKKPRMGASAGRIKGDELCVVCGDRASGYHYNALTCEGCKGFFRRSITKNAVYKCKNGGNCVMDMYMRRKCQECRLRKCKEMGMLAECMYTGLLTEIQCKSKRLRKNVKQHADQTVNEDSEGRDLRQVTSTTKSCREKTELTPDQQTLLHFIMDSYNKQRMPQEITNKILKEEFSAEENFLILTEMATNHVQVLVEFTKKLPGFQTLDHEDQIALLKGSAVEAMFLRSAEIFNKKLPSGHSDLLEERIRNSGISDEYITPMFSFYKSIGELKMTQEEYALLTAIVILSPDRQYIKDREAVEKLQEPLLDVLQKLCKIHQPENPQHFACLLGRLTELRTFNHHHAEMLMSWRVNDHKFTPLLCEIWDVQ
Chain of Peroxisome proliferator-activated receptor gamma (Homo sapiens) (P37231 whole entry, looked up): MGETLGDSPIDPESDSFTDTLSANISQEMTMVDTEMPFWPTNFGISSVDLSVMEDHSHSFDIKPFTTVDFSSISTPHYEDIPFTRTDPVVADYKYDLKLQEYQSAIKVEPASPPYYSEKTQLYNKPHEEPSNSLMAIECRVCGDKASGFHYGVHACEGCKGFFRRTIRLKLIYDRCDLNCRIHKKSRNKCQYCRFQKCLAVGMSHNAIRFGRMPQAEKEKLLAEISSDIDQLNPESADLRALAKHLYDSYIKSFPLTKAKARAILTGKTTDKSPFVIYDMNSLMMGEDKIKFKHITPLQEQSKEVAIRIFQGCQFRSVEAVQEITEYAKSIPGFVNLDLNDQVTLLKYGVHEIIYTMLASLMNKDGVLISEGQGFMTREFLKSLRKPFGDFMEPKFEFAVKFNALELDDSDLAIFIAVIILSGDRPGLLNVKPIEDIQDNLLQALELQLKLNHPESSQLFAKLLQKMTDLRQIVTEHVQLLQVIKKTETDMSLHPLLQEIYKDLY
Chain of human Phosphodiesterase 10 (PDE10), PDE10A (gene 10846) (Q9Y233 whole entry, looked up): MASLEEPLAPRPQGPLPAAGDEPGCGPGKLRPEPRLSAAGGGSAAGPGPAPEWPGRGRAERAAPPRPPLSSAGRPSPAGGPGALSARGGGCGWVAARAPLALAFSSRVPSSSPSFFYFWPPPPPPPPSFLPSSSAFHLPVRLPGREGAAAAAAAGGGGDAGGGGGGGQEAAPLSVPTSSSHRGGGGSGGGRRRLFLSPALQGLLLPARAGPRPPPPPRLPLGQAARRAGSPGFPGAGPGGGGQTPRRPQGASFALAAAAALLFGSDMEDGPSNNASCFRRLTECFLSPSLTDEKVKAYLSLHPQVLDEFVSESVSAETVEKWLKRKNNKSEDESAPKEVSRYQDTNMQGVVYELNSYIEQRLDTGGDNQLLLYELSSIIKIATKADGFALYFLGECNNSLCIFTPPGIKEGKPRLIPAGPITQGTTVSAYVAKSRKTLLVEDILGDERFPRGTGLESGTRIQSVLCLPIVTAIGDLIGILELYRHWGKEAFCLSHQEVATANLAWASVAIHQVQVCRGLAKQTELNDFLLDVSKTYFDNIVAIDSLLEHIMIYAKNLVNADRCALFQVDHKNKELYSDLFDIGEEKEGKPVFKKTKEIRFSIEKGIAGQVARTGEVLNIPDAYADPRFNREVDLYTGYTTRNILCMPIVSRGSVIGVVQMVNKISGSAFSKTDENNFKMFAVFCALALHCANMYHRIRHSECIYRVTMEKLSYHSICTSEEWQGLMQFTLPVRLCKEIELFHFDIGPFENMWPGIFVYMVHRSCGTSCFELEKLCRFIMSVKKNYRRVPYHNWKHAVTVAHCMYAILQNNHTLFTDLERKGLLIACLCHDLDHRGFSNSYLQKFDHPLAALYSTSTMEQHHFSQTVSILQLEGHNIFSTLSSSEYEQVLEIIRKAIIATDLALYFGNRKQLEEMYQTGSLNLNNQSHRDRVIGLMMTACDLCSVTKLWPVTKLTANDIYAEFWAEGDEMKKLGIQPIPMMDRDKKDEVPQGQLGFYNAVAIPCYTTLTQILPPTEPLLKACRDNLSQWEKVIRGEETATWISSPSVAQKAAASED
Chain of Nuclear receptor subfamily 1 group I member 2 (Homo sapiens) (O75469 whole entry, looked up): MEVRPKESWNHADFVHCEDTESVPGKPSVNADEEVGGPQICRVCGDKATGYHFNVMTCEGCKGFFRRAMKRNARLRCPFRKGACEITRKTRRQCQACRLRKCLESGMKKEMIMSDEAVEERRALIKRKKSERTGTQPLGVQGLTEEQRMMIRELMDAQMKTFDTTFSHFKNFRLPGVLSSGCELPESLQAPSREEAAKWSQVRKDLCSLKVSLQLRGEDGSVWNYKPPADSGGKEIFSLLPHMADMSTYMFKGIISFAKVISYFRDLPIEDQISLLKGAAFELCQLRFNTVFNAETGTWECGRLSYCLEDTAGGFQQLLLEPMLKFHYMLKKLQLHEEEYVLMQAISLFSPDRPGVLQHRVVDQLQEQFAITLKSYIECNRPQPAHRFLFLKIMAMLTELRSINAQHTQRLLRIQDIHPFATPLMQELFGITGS

## Oc1cccc2ccccc12
[1]
  AC50: 1.62 µM (active)
[2]
  outcome: inactive
[3]
  outcome: inactive
[4]
  outcome: inactive
[5]
  AC50: 6.06 µM (active)
Decorin, DCN (gene 1634)
  outcome: inactive
[6]
  outcome: inactive
[7]
  AC50: 12.1 µM (active)
SERPINA7 (gene 6906)
  AC50: 4.58 µM (active)
TTR (gene 7276)
  AC50: 3.07 µM (active)

## F[B-](F)(F)F
[8]
  outcome: inactive
[9]
  AC50: 0.82 µM (active)

## CC(C)CC(=O)O
[10]
  outcome: inactive

## CCCCCCCCCC/C=C/C1CC(=O)OC1=O (configuration not stated)
[11]
  outcome: inactive
[4]
  outcome: inactive
[5]
  outcome: inactive
Decorin, DCN (gene 1634)
  outcome: inactive
[6]
  outcome: inactive
[7]
  outcome: inactive

## COC(=O)/C=C\C(=O)OC
[10]
  outcome: inactive
[4]
  outcome: inactive
[5]
  outcome: inactive
Decorin, DCN (gene 1634)
  outcome: inactive
[6]
  outcome: inactive
[7]
  outcome: inactive

## CC/C=C\CCO
[2]
  outcome: inactive
[3]
  outcome: inactive

## CC[N+](CC)(CC(=O)Nc1c(C)cccc1C)Cc1ccccc1
[8]
  outcome: inactive
[4]
  outcome: inactive
[5]
  outcome: inactive
Decorin, DCN (gene 1634)
  outcome: inactive
[6]
  outcome: inactive
[7]
  outcome: inactive

## CCCCOC(=O)COc1ccc(Cl)cc1Cl
[12]
  outcome: inactive
[13]
  outcome: inactive
[2]
  outcome: inactive
[3]
  outcome: inactive
SERPINA7 (gene 6906)
  AC50: 9.59 µM (active)

## Cc1cc(C)c(S(=O)(=O)O)cc1N=Nc1cc(S(=O)(=O)O)c2ccccc2c1O
[14]
  outcome: inactive
[8]
  outcome: inactive
[1]
  AC50: 14.5 µM (active)

## O=S(=O)(O)c1cccc2ccccc12
[15]
  outcome: inactive

## CCCCCC1CCCC(=O)O1 (configuration not stated)
[10]
  outcome: inactive

## c1cc(N(CC2CO2)CC2CO2)ccc1Cc1ccc(N(CC2CO2)CC2CO2)cc1 (configuration not stated)
[11]
  AC50: 27.6 µM (active)

## O=C(Oc1ccccc1)c1ccccc1
[14]
  outcome: inactive
[12]
  AC50: 45.2 µM (active)
SERPINA7 (gene 6906)
  AC50: 8.47 µM (active)
TTR (gene 7276)
  AC50: 24.2 µM (active)

## COC(=O)[C@]1(C)CCC[C@@]2(C)[C@H]1CC=C1C=C(C(C)C)CC[C@@H]12
[14]
  outcome: inactive
[16]
  outcome: inactive
[12]
  AC50: 12.7 µM (active)
[9]
  outcome: inactive
[3]
  outcome: inactive

## CC(=O)c1nccs1
[15]
  outcome: inactive

## O=C(O)c1ccccc1C(=O)O
[13]
  outcome: inactive

## C1=CCC=C1
[2]
  outcome: inactive
[3]
  outcome: inactive

## N#CCN(CC#N)CCN(CC#N)CC#N
[10]
  AC50: 12.1 µM (active)

## O=C(OCc1ccccc1)c1ccccc1
[16]
  outcome: inactive
[12]
  outcome: inactive
[9]
  outcome: inactive
TTR (gene 7276)
  AC50: 20.7 µM (active)

## CC(C)CC(=O)CC(C)CC(C)C (configuration not stated)
[10]
  outcome: inactive
[4]
  outcome: inactive
[5]
  outcome: inactive
Decorin, DCN (gene 1634)
  outcome: inactive
[6]
  outcome: inactive
[7]
  outcome: inactive
[17]
  outcome: inactive

## Oc1ccc(Oc2ccccc2)cc1
[15]
  AC50: 48 µM (active)

## CCO[Si](CCCN)(OCC)OCC
[15]
  outcome: inactive
[13]
  outcome: inactive

## Nc1nnc(-c2ccc([N+](=O)[O-])o2)o1
[15]
  outcome: inactive

## Cc1cccnc1
[8]
  outcome: inactive
[9]
  outcome: inactive
[4]
  outcome: inactive
[5]
  outcome: inactive
Decorin, DCN (gene 1634)
  outcome: inactive
[6]
  outcome: inactive
[7]
  outcome: inactive
[17]
  outcome: inactive

## CCC(C)=NO
[2]
  outcome: inactive
[3]
  outcome: inactive

## CC[N+](CC)(CC(=O)Nc1c(C)cccc1C)Cc1ccccc1 (tested in a mixture with another compound)
[2]
  outcome: inactive
[3]
  outcome: inactive

## CC(C)CC(=O)CC(C)C
[2]
  outcome: inactive
[3]
  outcome: inactive
